For assay [1], the target named is Cellular tumor antigen p53 (Homo sapiens) (UniProt P04637). In words: Primary qHTS for small molecule compounds that upregulate eGFP-tagged delta133p53alpha (in N-terminal) cells. (AID 2060322).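 Further: series mostly up to about 56 µM; 0% = DMSO vehicle and 100% = reference activator; nearly all actives have a fitted effect of over 75% in size.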 The following applies: NCI-H358 eGFP-delta133p53alpha fluorescence, 24 h; activation: hits give high values. The method in brief: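 NCI-H358 cells pre-induced 24 h with 10 ng/ml doxycycline to express N-terminal eGFP-delta133p53alpha, then dosed 24 h at 37C without doxycycline; fixed, Hoechst-stained, GFP intensity by laser scanning cytometry, normalized to DMSO (0%) and 57.5 uM 5-azacytidine (100%).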
A general note: In qHTS, concentration-response curves come from the screen itself.

The target is the same in assay [2]. In words: Primary qHTS for small molecule compounds that upregulate eGFP-tagged delta133p53alpha (in C-terminal) cells. (AID 2060324). Further: potency means the concentration at half of the fitted maximal effect. The method, boiled down:
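C-terminal eGFP-tagged delta133p53alpha NCI-H358 line; dox-induced (100 ng/ml, 24 h) then plated without dox; compounds pinned in titration, 24 h 37 °C/5% CO2; PFA fix, Hoechst nuclei; GFP by LSC.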

A short description of assay [3]: BET inhibitor-based combinations targeting novel dependencies in MECOM-rearranged (r) AML: MV-4-11 cell line (AID 2202233). Further: nearly all actives have a fitted effect of over 45% in size. Further: potency means the concentration at half of the fitted maximal effect. The method, boiled down: (§1)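 Using pin-tool transfer, drugs were added in 11 doses to cells (500/well), incubated 48 hr, and assessed with CellTiter-Glo. Z-AUC is a mean-centring transformation applied separately to each screened line.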
Assay [4] addresses Aldehyde dehydrogenase, mitochondrial (Homo sapiens) (UniProt P05091). As to the kind of experiment: qHTS for Inhibitors of the Aldehyde Dehydrogenase Family (ALDH2) Validation screens (AID 2061302; active means well fitted inhibition curve with a large enough effect; title and protocol of this record describe different tests;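 further: plate controls were DMSO vehicle for no effect and maximal DPI positive control response for full effect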).
Assay [5] addresses Retinaldehyde dehydrogenase 3 (Homo sapiens) (UniProt P47895). As to the kind of experiment: qHTS for Inhibitors of the Aldehyde Dehydrogenase Family (ALDH1A3) Validation screen (AID 2061312). Further: on the % scale 0 is the no-effect control and ±100 the full control effect; nearly all actives have a fitted effect of over 45% in size.
Assay [6] can be described thus: BET inhibitor-based combinations targeting novel dependencies in MECOM-rearranged (r) AML: SET-2 cell line (AID 2202231). Further: nearly all actives have a fitted effect of over 35% in size. Further: potency means the concentration at half of the fitted maximal effect.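 On viability: plate controls were DMSO treated cells for no effect and wells without cells for full effect.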 The settings on record: SET-2 AML cells viability, CellTiter-Glo luminescence, 48 h; viability: hits give low values, concentration not given here. The method in brief: (§2)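 Viability of cells (500 per well) is scored by luminescent CellTiter-Glo at 48 hr post-dosing. Eleven-point titrations are normalized to DMSO and empty controls and reduced to AUC values.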
Background: Cellular ATP, detected with luciferase, serves as a proxy for viable cell number.

Assay [7] is described as follows: BET inhibitor-based combinations targeting novel dependencies in MECOM-rearranged (r) AML: OCI-AML3 cell line (AID 2202232). Further: nearly all actives have a fitted effect of over 35% in size. Further: potency means the concentration at half of the fitted maximal effect. The following applies: Potency: OCI-AML3 viability. The method in brief:
as §2

Assay [8] is described as follows: BET inhibitor-based combinations targeting novel dependencies in MECOM-rearranged (r) AML: HNT-34 cell line (AID 2202234).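 Further: plate controls were vehicle wells for no effect and cell-free wells for full effect; nearly all actives have a fitted effect of over 35% in size.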 The method, boiled down: as §1
The nature of assay [9]: BET inhibitor-based combinations targeting novel dependencies in MECOM-rearranged (r) AML: AML-191 cell line (AID 2202236; further: nearly all actives have a fitted effect of over 35% in size; further: potency means the concentration at half of the fitted maximal effect). The method, boiled down:
as §2

Assay [10] in a line: BET inhibitor-based combinations targeting novel dependencies in MECOM-rearranged (r) AML: AML-194 cell line (AID 2202237;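 further: plate controls were vehicle wells for no effect and wells without cells for full effect; nearly all actives have a fitted effect of over 40% in size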). The method in brief:
as §2

In assay [11] the target is Aldehyde dehydrogenase, mitochondrial (Homo sapiens) (UniProt P05091). In words: qHTS for Inhibitors of the Aldehyde Dehydrogenase Family (ALDH2) Confirmatory screens (AID 2061303; active means well fitted inhibition curve with a large enough effect; title and protocol of this record describe different tests; further: on the % scale 0 is the no-effect control and ±100 the full control effect; nearly all actives have a fitted effect of over 45% in size).
The target is the same in assay [12]. As to the kind of experiment: qHTS for Inhibitors of the Aldehyde Dehydrogenase Family (ALDH2) Primary screen (AID 2061308).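 Further: plate controls were vehicle for no effect and reference inhibitor for full effect; nearly all actives have a fitted effect of over 55% in size.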
In assay [13] the target is Retinaldehyde dehydrogenase 3 (Homo sapiens) (UniProt P47895). In words: qHTS for Inhibitors of the Aldehyde Dehydrogenase Family (ALDH1A3) Confirmatory screens (AID 2061311). Further: potency means the concentration at half of the fitted maximal effect; nearly all actives have a fitted effect of over 60% in size.
The target in assay [14] is Retinal dehydrogenase 2 (Homo sapiens) (UniProt O94788). In words: qHTS for Inhibitors of the Aldehyde Dehydrogenase Family (ALDH1A2) Confirmation screens (AID 2061314). Further: potency means the concentration at half of the fitted maximal effect; nearly all actives have a fitted effect of over 65% in size.
Assay [15] has as its target Retinaldehyde dehydrogenase 3 (Homo sapiens) (UniProt P47895). As to the kind of experiment: qHTS for Inhibitors of the Aldehyde Dehydrogenase Family (ALDH1A3) Primary screen (AID 2061315).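 Further: plate controls were DMSO vehicle for no effect and reference inhibitor for full effect.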
Assay [16] concerns the target Aldehyde dehydrogenase 1A1 (Homo sapiens) (UniProt P00352). As to the kind of experiment: qHTS for Inhibitors of the Aldehyde Dehydrogenase Family (ALDH1A1) Confirmatory screens (AID 2061316). Further: nearly all actives have a fitted effect of over 65% in size.
Assay [17] can be described thus: BET inhibitor-based combinations targeting novel dependencies in MECOM-rearranged (r) AML: UCSD-AML1 cell line (AID 2202235).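 Further: series mostly up to about 46 µM; plate controls were DMSO vehicle wells for no effect and blank wells for full effect; nearly all actives have a fitted effect of over 40% in size.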 The method in brief: as §1
Assay [18] can be described thus: qHTS for Inhibitors of the Aldehyde Dehydrogenase Family (ALDH1A2, ALDH1A3, ALDH2, ALDH3A1) (AID 2061307). Further: nearly all actives have a fitted effect of over 50% in size.

The structures appear in SMILES notation. Values joined by “and” are separate entries in the source; they are usually repeats but may differ in a detail not shown here. Equal values may be shown once. Inconclusive results are not listed. Values without a mark were called inactive. Active and inactive are the calls of the source. Unless noted, the call rests on the fitted dose curve; in most records, active means well fitted curve in the direction sought with a large enough effect; inconclusive means small, poorly fitted or top-dose-only effect, or another doubt; inactive means no such curve, though single readings can be large; an effect the other way counts as inactive or inconclusive.

By viability is commonly meant a read-out of living cells in per cent, often relative to untreated cells.

Sequence of Cellular tumor antigen p53 (Homo sapiens) (P04637 whole entry, looked up): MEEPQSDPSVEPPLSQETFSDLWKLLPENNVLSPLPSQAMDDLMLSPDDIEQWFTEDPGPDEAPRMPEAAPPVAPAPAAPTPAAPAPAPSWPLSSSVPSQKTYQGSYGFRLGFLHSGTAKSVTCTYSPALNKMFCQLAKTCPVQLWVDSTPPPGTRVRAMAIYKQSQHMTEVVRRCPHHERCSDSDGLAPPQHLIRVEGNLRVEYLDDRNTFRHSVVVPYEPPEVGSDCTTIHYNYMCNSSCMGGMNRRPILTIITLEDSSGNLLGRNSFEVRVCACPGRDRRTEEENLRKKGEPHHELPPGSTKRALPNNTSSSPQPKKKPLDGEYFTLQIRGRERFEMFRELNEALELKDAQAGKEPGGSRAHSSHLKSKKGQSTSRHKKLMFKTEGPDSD

On to `O=C1NC(=O)C(c2ccccc2[N+](=O)[O-])=C1Nc1ccc(O)c(Cl)c1`, for which the activation in assay [1] is -20.1% and -30.9%. In addition, the Potency entry in assay [2] is “inactive”. Further, the Potency in assay [3] is 20.9 µM (active).
For `Cc1cc2c(cc1Cl)N(C(=O)Nc1ccc(Oc3cccnc3C)nc1)CC2`, the activation in [1] was -71.3%. In addition, the Potency entry in assay [4] was “inactive”.
Regarding `CCN(CC)C(C)CN1c2ccccc2Sc2ccccc21` (stereo not drawn), the activation in assay [1] is -8.47% and -0.322%. Also, the Potency result in [2] and in [5] was “inactive” in each case.
On to `S=c1[nH]c(-c2ccccc2)cn1-c1ccccc1`, for which the activation in [1] is -21.8%. The Potency result in [2] and in assay [5] was “inactive” each time.
Turning to `O=C1c2ccccc2C(=O)c2c(NCCc3ccc(O)cc3)ccc(NCCc3ccc(O)cc3)c21`, in assay [1], the activation is -13.7%. Moreover, in [4], the Potency entry was “inactive”.
In the case of `Cc1[nH]c(=O)c(C#N)cc1-c1ccc2nccn2c1`, in [1], the activation is -19.2% and 47.5% and 13.7%. The Potency in [2] is 30.1 µM (active). For the same molecule, in assay [6], the viability is 118%. For the same molecule, the Potency entry in assay [7], in assay [3], in [8], in assay [9] and in [10] was “inactive” each time.
`CN(C)c1cc2c(Nc3ccc4c(cnn4Cc4ccccc4)c3)ncnc2cn1`: the activation in assay [1] is -35.7%. Also, the Potency entry in assay [4], in assay [11], in assay [12], in [5], in [15] and in assay [16] was “inactive” each time. Further, the Potency was 10 µM (active) in [13] and 0.283 µM (active) in [14].
Consider `OCc1ccc(-c2nn(Cc3ccccc3)c3ccccc23)o1`, for which, in [1], the activation was -12.3% and 3.48%. Moreover, the Potency entry in [2] was “inactive”. In addition, the Potency in assay [6] was 16.6 µM (active); in assay [7], 23.5 µM (active); in assay [3], 5.9 µM (active).
For `C[C@](N)(Cc1ccc(O)c(O)c1)C(=O)O`, in assay [1], the activation was 3.95% and 1.83% and 6.56%. The Potency result in [2], in assay [7], in [8], in assay [17] and in assay [10] was “inactive” each time.
On to `CN1CCN(C2=Nc3ccccc3Oc3ccc(Cl)cc32)CC1`, for which the activation in assay [1] is -10% and -16.8%. Moreover, the Potency result in [2] and in assay [5] was “inactive” each time.
Take `COc1ccc(/C=C/C(=O)Nc2ccccc2C(=O)O)cc1OC`: the activation in assay [1] is 22.3% and 8.92%. The Potency result in assay [2], in assay [15], in assay [7], in assay [3], in assay [8] and in assay [17] was “inactive” each time. Moreover, the Potency result in assay [9] and in [10] was “inactive” in each case. Moreover, the viability in assay [6] was 104%.
For the molecule `CO/N=C(\C(=O)N[C@@H]1C(=O)N2C(C(=O)O)=C(CSc3nc(=O)c(O)nn3C)CSC12)c1csc(N)n1` (stereo partly drawn), the activation in [1] was 4.05%. For the same molecule, the Potency entry in [2] and in assay [5] was “inactive” each time.
As for `NNCCc1ccccc1`, the activation in assay [1] was 11.9% and 3.32% and -5.28%. Further, the Potency result in assay [2], in assay [3], in assay [8], in assay [17] and in assay [10] was “inactive” throughout. Further, the viability in assay [6] is 108%. Further, the Potency in [7] was 7.42 µM (active).
For `N=C(N)SCCc1cnc[nH]1`, the activation in [1] is -28.5%. Moreover, the Potency result in assay [4] is “inactive”.
Regarding `c1ccc(C(NCc2cccnc2)(c2ccccc2)c2ccccc2)cc1`, the activation in [1] is -2.89%. In addition, the Potency entry in assay [2] and in [5] was “inactive” each time.
Take `N#C/C(=C\c1ccc(-c2cc(Cl)ccc2Cl)o1)C(=O)Nc1cccc2ncccc12`: in [1], the activation was -37.8%. Also, the Potency entry in assay [4] was “inactive”.
As for `N#CC(=C(\N)Sc1ccccc1N)/C(C#N)=C(/N)Sc1ccccc1N`, the activation in assay [1] was -29.9%. The Potency entry in assay [4] is “inactive”.
For `OCC1O[C@H]([S-])[C@H](O)[C@@H](O)[C@@H]1O.[Au+]` (stereo partly drawn), in assay [1], the activation is 21.8%. Also, the Potency result in assay [4], in assay [11] and in assay [16] was “inactive” in each case. In assay [18], the Potency was 2.83 µM (active).
On to `COC1=C(OC)C(=O)c2ccccc2C1=O`, for which, in assay [1], the activation is -31%. Moreover, the Potency result in assay [4], in assay [11] and in assay [18] was “inactive” each time. In addition, the Potency in assay [13] is 0.712 µM (active); in [14] it was 2.52 µM (active).
In the case of `c1ccc(CN2CCC3(CCCc4ccccc43)CC2)cc1`, the activation in assay [1] is -56.7%. Further, the Potency result in assay [4] was “inactive”.
Turning to `CC1(C)NC(=O)N(c2ccc([N+](=O)[O-])c(C(F)(F)F)c2)C1=O`, in assay [1], the activation is -8.47% and -2.88% and -17.8%. In addition, the Potency result in assay [2], in [5], in [7], in assay [3], in assay [8] and in [17] was “inactive” in each case. Besides, the Potency entry in assay [9] and in assay [10] was “inactive” in each case.
For the molecule `CC(C)(C(=O)O)c1ccc(C(O)CCCN2CCC(C(O)(c3ccccc3)c3ccccc3)CC2)cc1` (stereo not drawn), in assay [1], the activation was 1.67% and -7.64% and -17.3%. For the same molecule, the Potency entry in assay [4], in [12], in assay [5] and in assay [15] was “inactive” each time.
`O=C(O)C1=CCCN(CCON=C(c2ccccc2)c2ccccc2)C1`: the activation in assay [1] is 20.9%. The Potency entry in assay [2] and in assay [5] was “inactive” in each case.
Regarding `CCOC(=O)CSc1nc2c(sc3ccccc32)c(=O)n1CCCN1CCCC1`, the activation in assay [1] was 2.86%. Moreover, the Potency result in [4], in assay [12], in assay [5] and in assay [15] was “inactive” throughout.
As for `O=C1Cc2c([nH]c3ccc(Br)cc23)-c2ccccc2N1`, the activation in assay [1] was -51%. For the same molecule, in assay [4], the Potency result was “inactive”.
Turning to `CC1=C(/C=C/C(C)=C/C=C/C(C)=C\C(=O)O)C(C)(C)CCC1`, in [1], the activation was -30.1%. The Potency result in assay [2], in assay [17] and in [10] was “inactive” in each case. Also, the viability in assay [6] was 102%. In addition, the results for the Potency in assay [7] and in assay [9] were 0.742 µM (active) and 5.25 µM (active), respectively.

The values are drawn from PubChem BioAssay (NCATS).
